# Experimental data taken from the supplement of paper PMC7595190.
# Values without a mark were called inactive.
# Key:
# Assay in all cases: CellTox Green cytotoxicity fluorescence relative to DMSO vehicle (fold of vehicle RFU); higher = more cell death (loss of membrane integrity), active = 2 or more
# [1] = system: CMK
# Summary of the method: (§1)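 Single compounds from the Selleckchem apoptosis library were applied at final 0.01, 0.1 and 1 µM (0.1% DMSO vehicle) to MV4-11, CMK and Kasumi-1 cells seeded at 4.0 × 10^4 cells per well with CellTox Green reagent. After incubation at 37 °C, 5% CO2, fluorescence was read at 24, 48 and 72 h. Cytotoxicity, meaning loss of membrane integrity, is shown as fold of the DMSO vehicle signal.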
# [2] = system: Kasumi-1
# Summary of the method: as §1
# [3] = system: MV4-11
# Summary of the method: as §1
Compound,"CellTox Green cytotoxicity fluorescence ([1]; 0.01 µM, 24 h)","CellTox Green cytotoxicity fluorescence ([1]; 0.01 µM, 48 h)","CellTox Green cytotoxicity fluorescence ([1]; 0.01 µM, 72 h)","CellTox Green cytotoxicity fluorescence ([1]; 0.1 µM, 24 h)","CellTox Green cytotoxicity fluorescence ([1]; 0.1 µM, 48 h)","CellTox Green cytotoxicity fluorescence ([1]; 0.1 µM, 72 h)","CellTox Green cytotoxicity fluorescence ([1]; 1 µM, 24 h)","CellTox Green cytotoxicity fluorescence ([1]; 1 µM, 48 h)","CellTox Green cytotoxicity fluorescence ([1]; 1 µM, 72 h)","CellTox Green cytotoxicity fluorescence ([2]; 0.01 µM, 24 h)","CellTox Green cytotoxicity fluorescence ([2]; 0.01 µM, 48 h)","CellTox Green cytotoxicity fluorescence ([2]; 0.01 µM, 72 h)","CellTox Green cytotoxicity fluorescence ([2]; 0.1 µM, 24 h)","CellTox Green cytotoxicity fluorescence ([2]; 0.1 µM, 48 h)","CellTox Green cytotoxicity fluorescence ([2]; 0.1 µM, 72 h)","CellTox Green cytotoxicity fluorescence ([2]; 1 µM, 24 h)","CellTox Green cytotoxicity fluorescence ([2]; 1 µM, 48 h)","CellTox Green cytotoxicity fluorescence ([2]; 1 µM, 72 h)","CellTox Green cytotoxicity fluorescence ([3]; 0.01 µM, 24 h)","CellTox Green cytotoxicity fluorescence ([3]; 0.01 µM, 48 h)","CellTox Green cytotoxicity fluorescence ([3]; 0.01 µM, 72 h)","CellTox Green cytotoxicity fluorescence ([3]; 0.1 µM, 24 h)","CellTox Green cytotoxicity fluorescence ([3]; 0.1 µM, 48 h)","CellTox Green cytotoxicity fluorescence ([3]; 0.1 µM, 72 h)","CellTox Green cytotoxicity fluorescence ([3]; 1 µM, 24 h)","CellTox Green cytotoxicity fluorescence ([3]; 1 µM, 48 h)","CellTox Green cytotoxicity fluorescence ([3]; 1 µM, 72 h)"
CC[C@H](NC(=O)[C@H](C)NC)C(=O)N1C[C@@H](O)C[C@H]1Cc1c(-c2[nH]c3cc(F)ccc3c2C[C@@H]2C[C@H](O)CN2C(=O)[C@H](CC)NC(=O)[C@H](C)NC)[nH]c2cc(F)ccc12 [Birinapant],0.985,0.974,0.988,0.998,0.996,1,0.983,1.03,0.952,0.993,1.03,1.05,1.02,1.1,1.2,1.04,1.26,1.5,0.987,0.989,1,0.988,1.04,1.08,1.03,1.2,1.32
Cc1nn(C)c(COc2ccc(N3CCN(S(=O)(=O)N(C)C)CC3)cc2)c1-c1cccc2c(CCCOc3cccc4ccccc34)c(C(=O)O)n(CCN3CCOCC3)c12,0.996,1,1,0.995,0.985,0.957,0.985,1.01,0.948,0.998,0.981,0.976,1.01,1.03,1.04,0.938,1.03,1.03,0.991,0.986,0.981,1.05,1.1,1.12,1.15,1.49,1.67
O=C(O)CSc1cc(NS(=O)(=O)c2ccc(Br)cc2)c2ccccc2c1O,0.973,0.966,0.955,0.961,0.961,0.969,0.984,1.03,1.03,1.05,0.997,1.01,0.985,0.972,0.997,0.98,1.03,1.08,0.99,0.983,0.99,0.988,0.985,0.989,0.983,0.997,1.03
O=C(COc1ccc(Cl)cc1)NC1CCC(NC(=O)COc2ccc(Cl)cc2)CC1 (stereo not drawn),0.999,0.971,0.929,0.975,0.97,0.973,0.971,1.02,1.01,1.02,0.993,0.987,0.991,0.965,0.954,0.966,0.962,0.961,0.993,0.994,0.983,1.01,1.02,1.01,0.994,1.01,0.992
Nc1cccc2c1CN(C1CCC(=O)NC1=O)C2=O (stereo not drawn) [Lenalidomide],0.938,0.942,0.905,0.932,0.929,0.898,0.948,0.969,0.783,0.986,0.897,0.88,0.951,0.933,0.915,0.986,1,0.982,0.939,0.942,0.935,0.943,0.929,0.915,0.952,0.958,0.944
C=CC(=O)N1CCN(C(=O)CNc2cc(I)c(Cl)cc2O)CC1 [K-Ras(G12C) inhibitor 12],1.01,0.986,0.963,0.999,0.997,0.992,0.992,1,1.02,0.989,1.01,1,1.01,0.982,0.979,0.995,0.964,0.958,0.959,0.976,0.971,0.991,0.991,1.01,0.993,0.996,1.03
CCOC(=O)C1=C(N)Oc2ccc(Br)cc2C1C(C#N)C(=O)OCC (stereo not drawn),0.931,0.915,0.892,0.944,0.948,0.975,0.954,0.967,0.968,0.946,0.93,0.927,0.923,0.902,0.875,1.01,1.05,1.06,0.97,0.991,1.01,0.944,0.944,0.948,0.96,0.957,0.957
CNC(=O)c1ccccc1Nc1cc(Nc2ccc(N3CCOCC3)cc2OC)ncc1C(F)(F)F,0.924,0.935,0.912,0.928,0.933,0.917,0.946,1.02,0.957,0.924,0.952,0.976,0.976,0.988,0.96,0.928,1.03,1.08,0.941,0.941,0.949,0.936,0.967,0.972,0.979,1.18,1.39
COc1cc(C(=O)O)ccc1NC(=O)[C@@H]1N[C@@H](CC(C)(C)C)[C@](C#N)(c2ccc(Cl)cc2F)[C@H]1c1cccc(Cl)c1F [Idasanutlin],0.938,0.944,0.96,0.943,0.953,1.01,0.963,1.01,0.933,1.01,0.971,0.962,0.966,0.949,0.947,1.01,1.03,1.03,0.983,0.967,0.97,0.971,0.958,0.972,0.967,1.03,1.1
CCN(CC)CCNC(=O)c1c(C)[nH]c(/C=C2\C(=O)Nc3ccc(F)cc32)c1C [Sunitinib],1.02,1.01,0.896,1,0.997,0.964,1.05,1.16,1.04,0.988,1.01,1.11,1.03,1.15,1.18,1.08,1.32,1.45,1.02,1.06,1.04,1.09,1.42,1.78,1.11,1.44,1.72
Nc1ccccc1NC(=O)c1cnccn1,0.987,0.99,0.976,0.967,0.987,1.02,0.965,1.02,1.11,0.967,0.96,0.904,0.988,0.995,0.988,0.932,1,1.06,0.953,0.952,0.937,0.964,0.984,0.99,0.954,0.989,1.01
CC(=O)O/N=C1/C(c2c(O)[nH]c3cc(Br)ccc23)=Nc2ccccc21 [BIO-acetoxime],1.02,0.999,0.97,0.981,0.97,0.981,0.973,0.945,1.12,1.05,1.05,1.04,1.02,1.04,1.04,0.974,1.07,1.11,1.7,1.57,1.56,1.03,1.11,1.17,1.02,1.2,1.36
CN1CCN(Cc2ccc(Nc3ncc(Cl)c(Nc4ccccc4S(=O)(=O)N(C)C)n3)cc2)CC1,0.958,0.972,0.913,1.07,1.56,1.32,2.06 (active),2.42 (active),1.62,0.957,0.97,0.961,0.997,1.34,1.49,1.47,1.66,1.72,0.95,0.961,0.975,1.14,1.93,2.27 (active),1.42,2.4 (active),2.55 (active)
COc1ccc(CCNCc2ccc(OCc3ccc(Cl)nc3)c(OC)c2)cc1OC,0.968,0.978,0.979,0.96,0.955,0.961,0.94,0.968,0.996,0.943,0.942,0.931,0.953,0.936,0.949,0.975,0.987,0.979,0.971,0.978,0.996,0.949,0.961,0.967,0.953,0.949,0.945
